D1 PAM = human D1 dopamine receptor positive modulation. potentiation, % at 10 µM. 360,000 tested, 0.036% active. HEK293 TREx D1 cells, calcium flux, dopamine EC20 potentiation. P21728; in the data active = potentiation above about 30%
TRHR enhancer = allosterically enhances the human TRH receptor; P34981; TRHR cells, fluo-8 calcium fluorescence, EC20 TRH enhancement; 360,000 tested, 0.66% active; AID 493056; enhancement, % at 2 µM; in the data active = enhancement above about 30%
Target sequence (P34981 whole entry, looked up): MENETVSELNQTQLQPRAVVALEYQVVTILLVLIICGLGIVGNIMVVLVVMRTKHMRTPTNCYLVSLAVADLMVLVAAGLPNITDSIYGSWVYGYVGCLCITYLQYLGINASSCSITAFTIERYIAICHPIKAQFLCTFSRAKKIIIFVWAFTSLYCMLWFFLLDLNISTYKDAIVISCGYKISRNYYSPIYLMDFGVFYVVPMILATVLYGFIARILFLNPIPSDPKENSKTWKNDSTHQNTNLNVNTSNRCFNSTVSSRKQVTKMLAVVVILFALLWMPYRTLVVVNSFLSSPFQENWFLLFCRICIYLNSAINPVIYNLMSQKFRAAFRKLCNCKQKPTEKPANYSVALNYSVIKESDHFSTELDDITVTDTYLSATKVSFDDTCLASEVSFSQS
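TRHR-expressing cells loaded with fluo-8 calcium dye were read kinetically (ex 480/em 530) during compound addition, then stimulated with an EC20 of TRH (10 nM final). Enhancement of the Gq-mediated intracellular calcium response was scored.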
D1 agonist = activates the human D1 dopamine receptor; P21728; activation, % at 2 µM; HEK293 T-REx D1 cells, calcium flux, agonist mode; 360,000 tested, 1% active
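Inducible HEK293 T-REx D1 cells, force-coupled to calcium signalling, were plated at 4000 cells/well with tetracycline and held overnight at 30 C. After no-wash calcium dye loading, compound-evoked calcium rise over 180 s flagged agonists.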
D1 antagonist = blocks dopamine activation of the human D1 receptor; P21728; HEK293 TREx D1 cells, calcium flux, dopamine EC80; active compounds read low; activity change, negative = inhibition, % at 10 µM; 360,000 tested, 3.2% active; in the data active = activity change below about -30%
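Allosteric or orthosteric antagonism assessed as attenuation of the calcium response to EC80 dopamine, added 180 s after compound, in induced HEK293 Trex D1 cells loaded with no-wash calcium dye.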
TRHR ag = TRH receptor (human) agonism. TRHR cells, calcium flux fluo-8, FDSS agonist mode. activation, % at 2 µM. 360,000 tested, 0.18% active. AID 493084
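Steps: seed TRHR cells overnight; add fluo-8 no-wash Ca dye, RT 30 min–1.5 h; record 10 s baseline; pin-transfer compounds; monitor fluorescence 1 cycle/s for the agonist window. Calcium increases flag candidate agonists.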
Large screens that a line does not name were inactive; ! = not confirmed by another sample. Shown are actives, neighbours in structure and some others; about 4.7% of the full set was active somewhere. Cut-off read from the data, not from the text of the source, unless noted: active = activation above about 30%; inactive = the rest.

O=C(CCNS(=O)(=O)c1cccs1)NCc1ccccc1	none
O=S(=O)(c1ccccc1)N1CCN=C1SCc1cccnc1	none
O=C(NCCCN1CCN(c2ccccc2F)CC1)c1ccc2nc(Cc3ccccc3)oc2c1	D1 antagonist -49
C=C(C)CN1C(=O)c2ccccc2C1=O	none (no result: D1 antagonist)
Cc1n[nH]c(C)c1N1C(=O)c2cccc3c(N4CCCCCC4)ccc(c23)C1=O	D1 agonist 280.5, TRHR ag 126.3
Cc1cc(OCCOCCNC(C)C)cc(C)c1Cl	none
Cc1ccccc1NC(=O)Cn1c(=O)n(CCC(=O)NCc2ccc3c(c2)OCO3)c(=O)c2sccc21	none
COc1cc(CNCCc2c[nH]c3ccccc23)cc(Cl)c1OCC(N)=O	D1 antagonist -31
CCc1ccc(Nc2nc3ccccc3nc2NS(=O)(=O)c2ccccc2)cc1	D1 antagonist -49
COc1cccc(NS(=O)(=O)c2c(C)nc3sccn3c2=O)c1	D1 antagonist -43
COc1ccc2oc(=O)c(-c3cn4c(n3)sc3cc(F)ccc34)cc2c1	none
CN(C)c1ccc(NC(=O)CN2CCN(CC(=O)Nc3ccc(Br)cc3)CC2)cc1	none
Cc1ccc2nc(SCC(=O)NCC3CCCO3)c(C#N)cc2c1 (stereo not given)	D1 antagonist -32
CC1(OC(=O)CCc2ccccc2)C(=O)C=C2C=C(c3ccc(C#N)cc3)N(c3ccccc3)C=C2C1=O (stereo not given)	D1 antagonist -37
CCCNC(=O)c1c(NC(=O)c2ccccc2F)sc2c1CCCCC2	TRHR enhancer 35
COC(=O)c1ccccc1SC1CC(=O)N(c2ccccc2)C1=O (stereo not given)	none
Cc1cccc(N2CCN(C(=O)C3CCN(S(=O)(=O)c4cn(C)cn4)CC3)CC2)c1C	none
COc1cccc(NC(=O)C(OC(=O)CNC(=O)c2ccccc2)c2ccccc2)c1 (stereo not given)	none
CCOC(=O)Cn1c(=O)n(CC2CCCO2)c2nc(-c3ccc(OC)cc3OC)nc(C(N)=O)c21 (stereo not given)	TRHR enhancer 42
O=[N+]([O-])c1ccc(Oc2ccc(S(=O)(=O)Nc3ccccc3)cc2)cc1	D1 agonist 55
Cc1cc(OCC(=O)OCC(=O)N2CCc3ccccc32)ccc1Cl	none
c1ccc(Nc2c3c(nc4ccccc24)CCC3)cc1	none (no result: D1 antagonist)
CCOC(=O)C1CCCN(C(=O)c2cc(-c3ccc(C)cc3)on2)C1 (stereo not given)	D1 antagonist -49
O=C(NNC(=O)c1cccs1)c1cccnc1	D1 antagonist -54
CCOC(=O)c1c(C)[nH]c(CCC(=O)Nc2cc(C)cc(C)c2)c1C	none
O=[N+]([O-])c1cc(Cl)cc(/C=N/Nc2nc3ccccc3s2)c1O	D1 antagonist -49.5
Cc1coc2cc3oc(=O)c(CC(=O)NCc4ccccc4)c(C)c3cc12	none
CCOc1ccc(NC(=O)CSc2nc3ccccc3nc2N2CCOCC2)cc1	TRHR enhancer 34!
COC(=O)c1ccccc1NS(=O)(=O)c1ccc2c(c1)oc(=O)n2C	none
Cc1ccc(NS(=O)(=O)c2cc(C(=O)N3CCCC3)ccc2C)cc1C	none
CCOc1ccccc1NC(=O)Cn1c(=O)oc2cc(S(=O)(=O)NCc3ccccc3)ccc21	D1 antagonist -39
CCOc1cc(/C=C2/SC(=S)N(Cc3ccccc3)C2=O)ccc1O	none
Cc1ccc(-n2nc3c(=O)n(CC(=O)NC(C)C)nc(C)c3c2C)cc1	D1 antagonist -35
COc1ccc(CC(=O)OCC(=O)c2ccc(OC)c(OC)c2)cc1	D1 antagonist -31
COCCNC(=O)c1cc(-c2ccccc2OC)on1	none
Cc1cccc(N2CCN(C(=S)NC3CCCCC3)CC2)c1C	D1 antagonist -33
CCCc1cc(=O)[nH]c(NCc2ccc(Cl)cc2)n1	none
CC(C)(C)CC(C)(C)NC(=O)Nc1cccc([N+](=O)[O-])c1	D1 antagonist -41
COc1ccc(-c2csc(NC(=O)c3ccccc3NS(=O)(=O)c3ccc(C)cc3)n2)cc1	D1 antagonist -40
